# Records with an inconclusive call do not appear. Entries that show only a call come without a potency. Active and inactive are the calls of the source. Calls follow the shape of the full dose curve.
# Target: Beta-2 adrenergic receptor (Homo sapiens) (UniProt P07550)
# Assay: Adrenergic beta2 receptor (ADRB2) small molecule antagonists, cell-based qHTS assay (AID 1963592); also: nearly all actives have a fitted effect of over 50% in size
# Conditions: CHO-ADRB2 cells, isoproterenol-stimulated cAMP HTRF ratio, 0.5 h; series mostly up to 92.4 µM; activity change, negative = inhibition: at the top concentration
# Source text: U.S. Tox21 Program National Center for Advancing Translational Sciences [NCATS] Division of Preclinical Innovation [DPI] U.S. Environmental Protection Agency [EPA] National Institutes of Environmental Health Sciences [NIEHS] National Toxicology Program [NTP] U.S. Food and Drug Administration [FDA] Tox21 Assay Overview: Beta adrenergic receptors (Beta-ARs) belong to the G-protein coupled receptor (GPCR) superfamily, includes three subtypes - beta1, beta2, and beta3. Beta1-AR is the predominant receptor subtype expressed in the heart, and beta2-AR is expressed in the kidney, lung, blood vessel and in the heart, and beta3 is found in the adipocytes. Beta1 and 2 ARs couple to Gs protein and elevate cyclic adenosine mono phosphate (cAMP), which activates protein kinase A and leads to the downstream signaling responsible for the physiological actions. Beta-AR agonists or antagonists are the most prescribed therapeutic agents for heart failure and asthma, and these were one of the first target receptors for the rational drug design. Tox21 10K compound library was screened using the cAMP-Gs dynamic assay (Cisbio Bioassays, Shelton, CT) to identify agonists/antagonists of the Gs-coupled human adrenergic, beta2 receptor (ADRB2) in the CHO-ADRB2 cell line (Codex BioSolutions, Inc. Gaithersburg, MD), which stably over-expresses ADRB2. The principle of cAMP-Gs dynamic assay is based on HTRF technology, which facilitates the fluorescence resonance energy transfer (FRET) between donor Europium cryptate and acceptor d2-labeled cAMP. The cAMP generated within cells competes with the red acceptor, d2-labled cAMP, for binding to the monoclonal anti-cAMP-cryptate (Europium donor). An increase in intracellular cAMP leads to the disruption of FRET signal, and the signal is inversely proportional to the cAMP concentration. Propranolol HCl (Sigma-Aldrich, St. Louis, MO) was used as a positive control in the screening.
# Tox21 Assay Protocol Summary: CHO-ADRB2 cells were dispensed at 1,000/well in 4uL assay medium into white/solid 1536-well plates (Greiner Bio-One North America Inc., Monroe, NC) using a Multidrop Combi dispenser (ThermoFisher Scientific, Waltham, MA). The assay plates were incubated at 37C and 5% CO2 for an overnight (18-20hr). Then positive control and test compounds dissolved in DMSO were transferred to the assay plates at 23nL using a Pintool station (Wako, San Diego, CA). Following the compound and positive control transfer, 1uL agonist-stimulation mix containing 1nM Isoproterenol HCl, 100uM IBMX and 25uM Ro-20-1724 was added to each well of the assay plates using BioRAPTR Flying Reagent Dispenser (FRD, Beckman Coulter, Brea, CA). The assay plates were incubated at room temperature for 0.5hr. Then 2.5ul each d2-labled cAMP and anti-cAMP-cryptate solutions were added separately to each well of the assay plates using an FRD and the assay plates were incubated at room temperature for 1hr. The fluorescence signal was measured at two different wavelengths (665nm and 615nm) using an Envision plate reader (Perkin Elmer, Shelton, CT). Data were expressed as the ratio of 665 nm/615 nm.
# Potency is read from the fitted curve at half-maximal effect.
# Beta-2 adrenergic receptor (Homo sapiens), sequence (P07550 whole entry, looked up): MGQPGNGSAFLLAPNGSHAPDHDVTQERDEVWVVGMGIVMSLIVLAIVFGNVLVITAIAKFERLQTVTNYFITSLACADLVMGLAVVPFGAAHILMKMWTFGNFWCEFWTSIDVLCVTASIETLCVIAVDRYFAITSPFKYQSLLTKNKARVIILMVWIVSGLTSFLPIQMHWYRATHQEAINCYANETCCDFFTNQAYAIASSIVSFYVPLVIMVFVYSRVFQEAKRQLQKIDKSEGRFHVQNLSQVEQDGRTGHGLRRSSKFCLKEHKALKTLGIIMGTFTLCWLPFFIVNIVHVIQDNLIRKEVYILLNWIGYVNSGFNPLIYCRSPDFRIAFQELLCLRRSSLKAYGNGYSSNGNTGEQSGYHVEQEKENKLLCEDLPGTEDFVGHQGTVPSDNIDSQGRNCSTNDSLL
SMILES,Potency,"activity change, negative = inhibition"
CC(=O)CC(c1ccccc1)c1c(O)c2ccccc2oc1=O (stereo not given),inactive,
c1ccc2c(c1)c1cccc3ccc4cccc2c4c31,inactive,
CCC[C@H](N[C@@H](C)C(=O)N1[C@H](C(=O)O)C[C@@H]2CCCC[C@@H]21)C(=O)OCC,inactive,
C=CN1CCCC1=O,inactive,
Cc1cc(CC(=O)O)n(C)c1C(=O)c1ccc(Cl)cc1,inactive,
CCN(CCN)c1cccc(C)c1,24.6 µM (active),
O=CCc1ccccc1,inactive,
Clc1ccc(Cl)c(Cl)c1Cl,inactive,
Cc1ccc(C(C)C)cc1,inactive,
CC1(C)CC(N)CC(C)(CN)C1 (stereo not given),inactive,
O=C(C1CCCCC1)N1CC(=O)N2CCc3ccccc3C2C1 (stereo not given),inactive,
Cc1cc(C)c(C)cc1C,inactive,
Cc1ccc2ncccc2c1,inactive,
Cc1ccc(S(=O)(=O)O)cc1C,inactive,
CCC(Cc1c(I)cc(I)c(N)c1I)C(=O)O (stereo not given),inactive,
[Na+],inactive,
Oc1c(Cl)cc(Cl)c(Cl)c1Cl,inactive,
CN(C)c1ccc(C(=C2C=CC(=[N+](C)C)C=C2)c2ccccc2)cc1,inactive,
Cc1ccc2c(c1)C(=O)OC2=O,inactive,
O=C1O[C@H]([C@H](O)CO)C(O)=C1O,,1.54% (inactive)

SMILES,Potency,"activity change, negative = inhibition"
Cc1ncc(CO)c(CO)c1O,inactive,
CN(C)CCC(c1ccccc1)c1ccccn1 (stereo not given),inactive,
C[C@]12C=CC(=O)C=C1CC[C@@H]1[C@@H]2[C@@H](O)C[C@@]2(C)[C@H]1CC[C@]2(O)C(=O)CO,inactive,
C/C=C1/CC2C=CC1C2 (stereo not given),,2.32% (inactive)
CN(C)C=O,inactive,
CCCCCCCCCCCC(=O)OC,inactive,
CCCCCCCC(=O)OC,inactive,
CC1COC(=O)O1 (stereo not given),inactive,
Cc1ccc(C)c(OCCCC(C)(C)C(=O)O)c1,inactive,
N=C(N)c1ccc(OCCCCCOc2ccc(C(=N)N)cc2)cc1,inactive,
Oc1ccc(Cc2ccccc2O)cc1,inactive,
CCCCC(CC)CO (stereo not given),inactive,
OC[C@H]1O[C@@H](Oc2ccc(O)cc2)[C@H](O)[C@@H](O)[C@@H]1O,inactive,
O=C1CCCC1,inactive,
COc1cc2c(c(OC)c1OC)-c1ccc(OC)c(=O)cc1[C@@H](NC(C)=O)CC2,,2.2% [at 42.5 µM] (inactive)
CC1=CC2C3CC(C=C3C)C2C1 (stereo not given),inactive,
CC(C)(CO)CO,inactive,
CC1(C)OC[C@@H]2O[C@@]3(C(=O)O)OC(C)(C)O[C@H]3[C@@H]2O1,inactive,
C=CC(C)CCCC(C)(C)O (stereo not given),inactive,
CCCCCCCC(=O)O,inactive,
